# Shown are actives, neighbours in structure and some others; about 3.5% of the full set was active somewhere.
# TEAD-YAP block: TEAD-YAP interaction inhibition, primary screen, TEAD-YAP interaction inhibitor project, luminescence, HEK-TIYL cells. inhibition, % at 9.12 µM. actives 1.4% (n = 640,000). AID 1259422, 2018. TEAD-Gal4/YAP UAS-luciferase luminescence; in the data active = inhibition above about 32%
# MITF inh: MITF inhibitors, primary screen, biochemical, AlphaScreen, human | Microphthalmia-associated transcription factor (Homo sapiens), O75030 | AlphaScreen MITF homodimerization, bead proximity signal | inhibition, % at 2.6 µM | actives 0.91% (n = 650,000) | AID 1259374, 2018; in the data active = inhibition above about 50%
# Target sequence (O75030 whole entry, looked up): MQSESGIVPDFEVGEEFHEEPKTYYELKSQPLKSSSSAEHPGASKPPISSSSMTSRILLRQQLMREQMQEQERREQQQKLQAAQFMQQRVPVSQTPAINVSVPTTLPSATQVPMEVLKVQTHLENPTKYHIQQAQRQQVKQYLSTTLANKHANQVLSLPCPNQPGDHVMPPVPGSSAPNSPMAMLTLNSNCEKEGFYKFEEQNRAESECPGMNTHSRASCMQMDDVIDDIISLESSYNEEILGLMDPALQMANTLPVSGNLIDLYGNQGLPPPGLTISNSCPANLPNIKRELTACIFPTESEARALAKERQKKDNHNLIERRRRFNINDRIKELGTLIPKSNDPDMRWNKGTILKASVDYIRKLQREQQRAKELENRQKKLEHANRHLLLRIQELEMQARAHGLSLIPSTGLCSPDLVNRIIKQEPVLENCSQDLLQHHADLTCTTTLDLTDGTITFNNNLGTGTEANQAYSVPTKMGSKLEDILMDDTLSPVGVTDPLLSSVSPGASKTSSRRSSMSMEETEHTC
# GPR151 ag: activators of human GPR151, primary screen, cell-based, PathHunter beta-arrestin, luminescence | G-protein coupled receptor 151 (Homo sapiens), Q8TDV0 | PathHunter beta-arrestin GPR151 cells | activation, % at 11.2 µM | actives 1% (n = 650,000); in the data active = activation above about 4.9%
# FBW7 activator: FBW7 E3 ligase activators, primary screen, biochemical, AlphaScreen, human; F-box/WD repeat-containing protein 7 (Homo sapiens), Q969H0; AlphaScreen FBW7–phospho-cyclin E peptide binding, activator screen; normalized activity (activation), % at 26.1 µM; actives 0.13% (n = 650,000); AID 1259310, 2017; in the data active = normalized activity above about 1.9%;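 note: purified mutant Fbw7 with reduced substrate affinity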
# MITF confirm: MITF inhibitors, retest of hits, confirmation, biochemical, AlphaScreen, triplicate. shares compounds with MITF inh. AlphaScreen MITF homodimerization, biotin/His-MITF beads. inhibition, % at 2.6 µM. actives 16% (n = 4,700);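 active = inhibition above a cutoff derived from the DMSO control wells, cut at about 28% in these data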;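 note: inhibitors lower the bead chemiluminescence by keeping MITF from dimerizing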
# AS interf DR: AlphaScreen optical interference compounds, dose response, counter-screen, biochemical, HTS. shares compounds with MITF inh. AlphaScreen optical interference counterscreen, cell-free. IC50, µM. actives 6% (n = 480). AID 1259373, 2018; call rule not given here
# AS interf ctr: AlphaScreen optical interference compounds, counter-screen for MITF inhibitor project, biochemical, triplicate; LysRS AlphaScreen counterscreen, signal interference; inhibition, % at 2.6 µM; shares compounds with MITF inh; actives 7.6% (n = 4,700);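 active = inhibition above a cutoff derived from the DMSO control wells, cut at about 30% in these data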
# Numbers stand for hits; 0 = inactive; - = no result given; ! = not confirmed by another sample.
SMILES,TEAD-YAP block,MITF inh,GPR151 ag,FBW7 activator,MITF confirm,AS interf ctr,others
CC1CCCCN1C(=O)CN1CCN(c2ncccn2)CC1 (configuration not stated),0,54,0,0,0,0,
COCCCNCCOCCOc1c(C)cc(Cl)cc1C,0,71,0,0,0,0,
Clc1ccc2c(c1)CC(c1nc(Nc3cncnc3)c3ccccc3n1)CO2 (configuration not stated),0,50.6,0,0,55.4,0,AS interf DR=0
Cc1ccc(-n2nc3c(c2NC(=O)c2c(F)cccc2F)CS(=O)(=O)C3)cc1,0,0,0,0,-,-,
COc1ccc(/C=C2\C(=O)N(c3cccc(C(=O)O)c3)N=C2C)cc1OC,0,0,0,0,-,-,
CCCCc1ncc(CN2CCC3(CCC(CNC(=O)c4ccccc4)O3)CC2)[nH]1 (configuration not stated),0,84,0,0,0,0,
COC(=O)C(=O)Nc1nnc(C2CCCCC2)s1,0,67,0,0,0,0,
CC1CCN(Cc2ccc(-c3nnn(CC(=O)Nc4ccc(F)cc4)n3)cc2)CC1,0,88,0,0,0,0,
C=COCCCNC(=O)C1CCN(c2nc3ccccc3n2CC)CC1,0,0,0,0,-,-,
CCCN1C(=O)c2ccc(C(=O)Nc3ccccc3I)cc2C1=O,0,0,0,0,-,-,
CCc1nnc(SCC(=O)N2c3ccccc3Sc3ccccc32)n1N,0,0,0,0,-,-,
COc1ccccc1-n1cc(CN2CCC(CO)(CCOc3ccccc3)CC2)cn1,0,0,0,0,-,-,
COc1cc(OC)nc(CSCCNC(=O)CCl)n1,0,0,0,0,-,-,
CS(=O)(=O)N(CC(=O)Nc1cccc(F)c1)c1ccc2c(c1)OCO2,0,64,0,0,0,0,
COc1cccc(CC(=O)N2CCCC(c3[nH]ncc3C(C)C)C2)c1 (configuration not stated),0,0,0,0,-,-,
Cc1ccc(C(=O)Nc2ccc([N+](=O)[O-])cc2)cc1I,0,0,0,0,-,-,
CC(=O)N1CCc2cc(Br)cc(S(=O)(=O)NCCCOC(C)C)c21,0,0,0,0,-,-,
Clc1cccc(OCCOc2cccc3ccccc23)c1,0,0,0,0,-,-,
COc1ccc(CC(=O)Nc2cccc(Cl)c2C)cc1OC,0,0,0,0,-,-,
CC(=O)N1CCC(N(C(=O)Nc2cccc(Cl)c2C)C(C)C)CC1,0,0,0,0,-,-,
Cc1ccc(-c2csc(NC(=O)c3ccc([N+](=O)[O-])o3)n2)o1,0,0,0,0,-,-,
CCOC(=O)c1ccc2nc(C)cc(Nc3cccc([N+](=O)[O-])c3)c2c1,0,0,0,0,-,-,
COc1ccccc1NS(=O)(=O)c1cccc(NC(=O)NC2(C(F)(F)F)Oc3ccc(Cl)cc3O2)c1 (configuration not stated),0,68.0,0,0,0,0,
COC(=O)C1(O)CC(CC(C)C)=NN1C(=O)c1ccccc1 (configuration not stated),0,70.8,0,0,0,0,
CC(C)NCCOc1ccc(Cl)cc1Br,0,0,0,0,-,-,
SMILES,TEAD-YAP block,MITF inh,GPR151 ag,FBW7 activator,MITF confirm,AS interf ctr,others
O=[N+]([O-])c1cc(C=Nc2ccc(N3CCOCC3)cc2)c(O)c([N+](=O)[O-])c1,0,75,0,0,83,0,AS interf DR=0
N#CC(C#N)=Cc1cccn1-c1ccc(C(=O)O)cc1,0,63,0,0,61,0,AS interf DR=0
CCOc1ccc(C2Nc3ccccc3C(=O)N2c2ccc(F)c(Cl)c2)cc1 (configuration not stated),0,0,0,0,-,-,
CCCCC(=O)Nc1cc(OC)c(NC(=S)NC)cc1OC,0,75,0,0,0,0,
COc1ccc(OC)c(CN2CCC(N3CCN(CCO)CC3)CC2)c1,0,81,0,0,0,0,
Cc1cc(C(=O)N2CCN(c3ccc4cccc(-c5ccccc5F)c4n3)CC2)nn1C,0,0,0,0,-,-,
CCOC(=O)C1=C(C)N(c2ccc(Cl)cc2)C(C)=C(C(=O)OCC)C1c1cccc([N+](=O)[O-])c1,0,0,0,0,-,-,
Cc1ccc(NC(=O)CSc2ncn[nH]2)cc1,0,0,0,0,-,-,
CCc1ccccc1NC(=O)C1CCCN1S(=O)(=O)c1cccc2nsnc12 (configuration not stated),0,0,0,0,-,-,
CCOC(=O)C1CCN(c2c(NCCN3CCCCCC3)c(=O)c2=O)CC1,0,0,0,0,-,-,
CC1CCCC(N2CCN(Cc3ccccc3[N+](=O)[O-])CC2)C1 (configuration not stated),0,82,0,0,0,0,
COc1ccc(NC(=O)CC2S/C(=N/N=C3\CSC(=O)N3)NC2=O)cc1 (configuration not stated),0,82,0,0,62,100,
CCOC(=O)N1CCN(C(=S)Nc2ccc(OCC)cc2)CC1,0,101.8,0,0,64.1,0,AS interf DR=0
Cc1ccc(N(CC(=O)NCc2ccccc2C)S(C)(=O)=O)cc1Cl,0,0,0,0,-,-,
COc1cc(C)c2c(c1C=O)Oc1c(c(C)c(O)c3c1C(O)OC3=O)OC2=O (configuration not stated),0,74,0,0,84,0,AS interf DR=0
CCNc1ccccc1C(=O)OCc1ccc(C(=O)OC)cc1,0,0,0,0,-,-,
O=C(Cc1cn(-c2ccc(Cl)nn2)c2ccccc12)NCc1ccccc1,0,72,0,0,0,0,
COc1ccc(/C=C2/SC(N)=NC2=O)c(OC)c1,0,0,0,0,-,-,
O=S(=O)(O)c1cc(S(=O)(=O)O)c2cc(O)c(S(=O)(=O)O)cc2c1,0,60.4,0,0,67.1,0,AS interf DR=0
O=C(NCCO)c1cccc(-c2cccs2)c1,0,59,0,0,59,0,AS interf DR=0
CN1CCN(CCNC(=O)c2cccc(CN(C(=O)c3nc4ccc(-c5cn[nH]c5)cc4s3)C3CC3)c2)CC1,49.7,77.5,0,0,71.6,0,AS interf DR=0
O=C(CCC(=O)c1ccc(Cl)cc1)OCc1ccc([N+](=O)[O-])cc1,0,0,0,0,-,-,
COc1ccc(CNC(=O)CCCc2ccccc2)cc1,0,0,0,0,-,-,
CCOc1ccc(NC(=O)CSc2nc3n[nH]c(C)c3c(=N)n2-c2ccc(OCC)cc2)cc1,0,0,0,0,-,-,

# Screens (PubChem)
